NPC1 prom act: activators of NPC1 promoter; Huh7 NPC1 promoter luciferase reporter, 24 h; Potency, µM (series often up to 9.22 µM), for the others: at the top dose activation, actives largely listed as activators; actives 2.4% (n = 320,000); AID 485313; note: % of control where 0% means no effect; nearly all actives have a fitted effect of over 60% in size
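Luminescence from an NPC1 promoter-driven luciferase reporter in stably transfected Huh7 cells was measured after 24 h compound treatment at 37 °C, followed by 10 min ambient incubation with luciferase detection reagent.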
Luc counter: Kinase-Glo luciferase inhibition (counter-screen); Potency, µM (top dose mostly 38.3 µM), inactives show at the top dose activity change, negative = inhibition, hits mostly inhibitors; Kinase-Glo luciferase, ATP luminescence, 8 min; actives 0.28% (n = 200,000); Q27757; note: % is set by controls: 0 for no effect and ±100 for the full control effect; nearly all actives have a fitted effect of over 60% in size
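Kinase-Glo luciferase light output from ATP and luciferin was measured with 10 uM ATP, within the enzyme's linear range. Buffer: 50 mM imidazole pH 7.2, 50 mM KCl, 7 mM MgCl2, 0.01% Tween 20, 0.05% BSA; luminescence read after 8 min at ambient temperature.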
SMN2 splice up: enhancers of SMN2 splice variant expression | HEK293 SMN2-luciferase splicing reporter, luminescence, 30-36 h | Potency, µM (titrated, usually from 46.1 µM), inactives show at the top dose activity change, positive = activation, hits mostly activators | actives 2.8% (n = 210,000) | AID 1458; note: % of control where 0% means no effect; nearly all actives have a fitted effect of over 55% in size
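HEK293 cells carry an SMN2 minigene-luciferase reporter in which exon 7 inclusion puts luciferase in frame. Cells were seeded at 2000 cells/well, attached for 10-12 hours, then exposed to compounds for 30-36 hours at 37C before ONE-Glo luminescence.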
FLuc counter: inhibits or activates purified firefly luciferase, miR-21 counter-screen. purified FLuc, Km substrates, luminescence inhibition. Potency, µM (series often up to 57.5 µM), inactives show top-dose activity change, negative = inhibition, most hits filed as inhibitors. actives 6.9% (n = 360,000). AID 588342;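 note: plate controls were vehicle for no effect and reference inhibitor for full effect; nearly all actives have a fitted effect of over 55% in size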
Target sequence (P08659 whole entry, looked up): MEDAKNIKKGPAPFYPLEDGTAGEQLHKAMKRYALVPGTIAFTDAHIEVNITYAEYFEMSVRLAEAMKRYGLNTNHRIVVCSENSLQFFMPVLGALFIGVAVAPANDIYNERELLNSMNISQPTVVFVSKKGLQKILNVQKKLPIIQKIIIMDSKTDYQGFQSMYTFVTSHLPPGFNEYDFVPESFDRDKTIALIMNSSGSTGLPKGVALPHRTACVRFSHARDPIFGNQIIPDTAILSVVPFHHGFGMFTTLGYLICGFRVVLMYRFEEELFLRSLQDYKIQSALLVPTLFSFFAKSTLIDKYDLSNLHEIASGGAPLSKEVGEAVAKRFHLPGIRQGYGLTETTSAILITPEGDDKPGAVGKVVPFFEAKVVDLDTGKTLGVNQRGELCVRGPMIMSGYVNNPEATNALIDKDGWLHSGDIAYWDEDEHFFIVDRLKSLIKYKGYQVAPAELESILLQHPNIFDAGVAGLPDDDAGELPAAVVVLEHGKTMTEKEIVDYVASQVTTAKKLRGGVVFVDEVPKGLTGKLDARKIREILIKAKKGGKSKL
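Purified P. pyralis luciferase, 10 nM final, with Km-level 10 uM D-luciferin and 10 uM ATP in 50 mM Tris acetate pH 7.5, 10 mM Mg acetate, 0.01% Tween-20, 0.05% BSA; 6-point qHTS titration about 60 µM downward; luminescence read.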
Rab9 promoter act: activates the Rab9 promoter; Huh7 Rab9 promoter-luciferase reporter, luminescence, 24 h; Potency, µM (titrated, usually from 9.22 µM), without a hit: top-dose activation, negative = inhibition, hits mostly activators; actives 2.8% (n = 320,000); AID 485297; note: % of control where 0% means no effect; nearly all actives have a fitted effect of over 60% in size
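Quantitative HTS format; Huh7 Rab9-luciferase reporter cells (1500/well) receive compound 2 h post-plating, incubate 24 h at 37 °C, then get luciferase reagent for 10 min before luminescence reading.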
ELG1 genotox: inducers of genotoxicity in HEK293T ELG1-luciferase cells | HEK293T ELG1-luciferase reporter, luminescence, 16 h | Potency, µM (titrated, usually from 46 µM), without a hit: top-dose activity change, positive = activation, actives largely listed as activators | actives 1.3% (n = 330,000); note: % of control where 0% means no effect; nearly all actives have a fitted effect of over 60% in size
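Screening used a luciferase reporter fused to human ELG1 in HEK293T cells. Luminescence was read on a CCD plate imager after 16 hr exposure and 30 min ONE-Glo incubation.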
The depositor's hits bear a star; ? = inconclusive; . = no result given. Only some compounds are listed: those with a hit (about 7.5% of all), similar ones and a draw of the others. Calls come from the whole dose curve; as a rule, active = well fitted curve in the direction sought with a large enough effect; inconclusive = small, poorly fitted or top-dose-only effect, or another doubt; inactive = no such curve, though single readings can be large; an effect the other way counts as inactive or inconclusive. Potency is the fitted concentration of half-maximal effect.

SMILES | NPC1 prom act | Luc counter | SMN2 splice up | FLuc counter | Rab9 promoter act | ELG1 genotox
COc1ccc(OC)c(CNC(=O)CN2CC(C)Sc3ccccc32)c1 (stereo not drawn) | . | . | . | 5% | . | .
COc1ccccc1C(=O)NNC(=O)c1ccc(Br)o1 | ? | . | . | 17µM* | 20% | ?
CN(CC1CCCN(CCc2ccccc2F)C1)C(=O)c1ccoc1 (stereo not drawn) | -4% | . | . | 4% | -2% | -1%
COc1ccc(C(=O)Oc2ccc3c(-c4ccc(OC)cc4)cc(=O)oc3c2)cc1 | . | -11% | -8% | . | . | .
CN=c1scc(-c2ccc([N+](=O)[O-])cc2)n1/N=C/c1ccco1 | ? | -5% | . | ? | 0.4µM* | ?
COC(=O)c1ccccc1NC(=O)c1ccc2c(c1)CCN2S(=O)(=O)c1ccc(Cl)cc1 | . | . | 6% | -1% | . | .
O=C(N/N=C/c1cn(Cc2ccccc2)c2ccccc12)c1ccncc1 | -8% | -2% | -71% | ? | -9% | -5%
c1ccc2sc(Sc3ncnc4sccc34)nc2c1 | -7% | -18% | ? | 0.95µM* | -15% | 0%
CN1CCc2nc(NC(=O)c3cccc(S(=O)(=O)N4CCc5ccccc54)c3)sc2C1 | 0% | 1% | 6% | -11% | -3% | 3%
Cc1cc(=O)[nH]c(N/N=C/c2sccc2C)n1 | 7% | 11µM* | ? | ? | 28% | 11%
O=C(Nc1ccccc1)Nc1csc2ccccc12 | ? | . | . | 12µM* | ? | 17%
Nc1c2c(nc3sc4c(c13)CCCCC4)CCCCC2 | 1.4µM* | -3% | ? | 1.7µM* | 1.6µM* | ?
COc1ccccc1C(=O)Nc1ccc(-c2cc(C(F)(F)F)nn2-c2ccccc2)cc1 | . | . | -36% | -8% | . | .
O=C(CSc1nnc(-c2ccccc2Cl)o1)Nc1ccc2c(c1)OCCO2 | 29% | -2% | 14µM* | ? | ? | ?
C=CCNC(=O)N1CCCC(C(=O)c2cccc(OC(C)C)c2)C1 (stereo not drawn) | ? | . | . | 17µM* | 3.5µM* | ?
CCOC(=O)c1c(C)c(C(=O)Nc2ccc(N(C)C)cc2)c(C)n1CC | -13% | -3% | -7% | 15µM* | 4% | 4%
CCOC(=O)c1ccc2c(c1)N(Cc1cccc([N+](=O)[O-])c1)C(=O)c1ccccc1S2 | . | . | . | 4% | . | .
CCc1nnc(NC(=O)CSc2ccc(-c3ccccc3OC)nn2)s1 | -7% | -1% | -3% | ? | -4% | 8%
COc1cc(C)ccc1OCCSc1nc2ccc(NC(=O)c3ccc(F)cc3)cc2s1 | . | . | . | -9% | . | .
CC(C)=C(C#N)c1nc2ccccc2s1 | -1% | 2% | -4% | -14% | -9% | 0%
O=C(NCc1ccc(F)cc1)c1ccc(CSCc2cccc(Cl)c2)o1 | . | . | . | -16% | . | .
COc1nc2cc(C)ccc2cc1-c1noc(-c2cccnc2)n1 | 5% | 4% | -8% | 2% | 1% | 0%
COc1ccccc1NS(=O)(=O)c1cccc(C(=O)N/N=C/c2c(CO)cnc(C)c2O)c1 | -2% | . | . | 3% | -18% | 13%
O=C(O)c1cc(-c2cccc3ccccc23)nc2ccccc12 | 1% | . | . | 27µM* | -2% | -7%
CCOC(=O)c1c(C)oc2ncnc(Nc3ccc(OCC)cc3)c12 | . | . | . | 1% | . | .
SMILES | NPC1 prom act | Luc counter | SMN2 splice up | FLuc counter | Rab9 promoter act | ELG1 genotox
O=C(c1ccc2c(c1)N(Cc1ccccc1F)C(=O)c1ccccc1S2=O)N1CCC(Cc2ccccc2)CC1 (stereo not drawn) | . | . | -26% | -1% | . | .
COc1cccc(C2=CC(c3cccs3)n3nnnc3N2)c1 (stereo not drawn) | -21% | -2% | 14% | 3% | -5% | 16µM*
CCOc1ccc(NC(=O)Cn2c(=O)n(CC(=O)NCc3ccccc3Cl)c(=O)c3sccc32)cc1 | . | . | -4% | -4% | . | .
Cc1ccc(NC(=O)c2ccccc2O)cc1 | 2µM* | -4% | 2.8µM* | 0.95µM* | 0.63µM* | ?
Cc1ccc2nc(-c3ccc(NC(=O)Cc4ccccc4)cc3)sc2c1 | . | . | ? | 11µM* | . | .
COc1cccc(C(=O)NCCSc2ccc(F)cc2)c1 | ? | 1% | 13µM* | 19µM* | ? | 18%
COc1ccccc1NC(=O)NCc1cccn1Cc1ccccc1 | . | . | . | -8% | . | .
O=C(/C=C/c1ccccc1)NCc1cccnc1 | -1% | -3% | . | -2% | 18% | 6%
c1cnc2c(OCc3cn4cccnc4n3)cccc2c1 | 18% | -7% | 9% | ? | 23% | ?
COc1ccccc1NC(=O)c1ccc2[nH]c(C)c(C)c2c1 | ? | . | . | 12µM* | 2.8µM* | ?
C/C(=N\NC(=O)C1=NNC(=O)C1C)c1cccs1 (stereo not drawn) | ? | 10µM* | ? | ? | 4µM* | ?
O=C(Nc1cccc(S(=O)(=O)N2CCOCC2)c1)c1cc2c(s1)CCC2 | 9% | 0% | -27% | 15µM* | 7% | -7%
O=C(OCc1nc2ccccc2s1)c1cccc(S(=O)(=O)N2CCOCC2)c1 | 8% | -4% | 12% | 8.5µM* | 9% | ?
COc1cccc(C(=O)COC(=O)c2cc(-c3cccs3)nc3ccccc23)c1 | . | . | 0% | -17% | . | .
COc1ccc(-c2nnc(SC(C)C(=O)Nc3ccc4c(c3)OCCO4)o2)cc1 (stereo not drawn) | 18% | 2% | 18µM* | ? | ? | 5.8µM*
COc1ccc2c(c1)c(=O)oc1c(C)c(OCc3cc(C(=O)O)oc3C)ccc12 | -1% | -2% | 1% | 11µM* | 12% | ?
O=C(Nc1ccccc1)c1ccccc1O | 26% | 8% | -4% | 11µM* | 26% | ?
CCn1cc(CNC(=O)c2cc(-c3ccc(C)c(C)c3)nc3ccccc23)c(C)n1 | . | . | 12% | 2.4µM* | . | .
COc1ccc(-n2nc(C(=O)NCC(=O)N3CCN(c4ccccn4)CC3)c3ccccc3c2=O)cc1 | ? | -1% | ? | 1.2µM* | ? | 2%
CCOc1ccc(NC(=O)c2ccc(NS(=O)(=O)c3cccs3)cc2)cc1 | -6% | . | . | 12µM* | -2% | -1%
O=C1/C(=C/c2cccc(O)c2)SC(=S)N1CC1CCCO1 (stereo not drawn) | -13% | . | . | ? | -9% | 5%
COc1ccc(/C=N/NC(=O)CN2CCCC2)cc1 | 7% | . | . | -3% | 0% | -4%
CCOc1ccc(Oc2ccc(NS(=O)(=O)c3cc(C(=O)O)ccc3Cl)cc2)cc1 | -4% | . | . | 1% | -2% | 2%
CCOC(=O)c1nn(-c2ccc(Br)cc2)cc1C(=O)c1cccc2ccccc12 | 20% | 4% | ? | 6.7µM* | ? | 17%
COc1cccc(-n2cnc3scc(-c4cccs4)c3c2=O)c1 | 3% | 2% | -7% | -2% | 1% | -3%

Compound activity (PubChem)
